Among the data in ChEMBL document CHEMBL1157539, “Thousands of chemical starting points for antimalarial lead identification” (Nature, 2010) are Inhibition values, retold here.

Type in all cases: functional
Experiment [1] deals with Plasmodium falciparum. As to the kind of experiment: GSK_TCMDC: Inhibition of Plasmodium falciparum 3D7 in whole red blood cells, using parasite LDH activity as an index of growth. Test compounds present at 2uM.
Experiment [2] has as its system Plasmodium falciparum. As to the kind of experiment: GSK_TCMDC: Inhibition of Plasmodium falciparum Dd2 in whole red blood cells, using parasite LDH activity as an index of growth. Test compounds present at 2uM.
The next experiment relates to HepG2. As to the kind of experiment: GSK_TCMDC: Percent inhibition of human HepG2 cell line. Test compounds present at 10uM.

By Inhibition is commonly meant the percentage by which the read-out fell short of the control. Read a high Inhibition as strong suppression. Regarding `COc1ccc2[nH]c3ccccc3c(=O)c2c1`, the Inhibition in the experiment with Plasmodium falciparum [1] is on record as 87%; in the experiment on Plasmodium falciparum [2], 75%; with HepG2, 0%.
In the same order, the values of `CCCCOc1ccc(C(O)C(CN2CCCCC2)c2ccccc2)cc1` (stereo unspecified) are 90%, 84% and 7%.
For `c1cc(CNc2ncc(-c3ccsc3)c(-c3nccs3)n2)ccn1`, the Inhibition was 89% in the experiment on Plasmodium falciparum [1], 81% with Plasmodium falciparum [2] and 18% in the experiment on HepG2.
In the same order, the values of `CN(C)C(=S)N/N=C1/C(=O)Nc2ccc(OC(F)(F)F)cc21` are 93%, 52% and 36%.
Taken in the same sequence, the figures for `COc1cc(CNCCCCCCNCc2cc(OC)cc3ccccc23)c2ccccc2c1.CS(=O)(=O)O` were 100%, 94% and 57%.
In the same order, the values of `COc1ccc2ncc(F)c(CCN3CC(O)C(CNCc4ccc(F)cc4)C3)c2n1.Cl` (stereo unspecified) are 93%, 21% and 38%.
As to `O=C(Oc1ccc(Cl)cc1C(=O)Nc1ccc([N+](=O)[O-])cc1Cl)c1ccccc1`, the Inhibition in the experiment on Plasmodium falciparum [1] was found to be 97%; in the experiment on Plasmodium falciparum [2] it was 19%; in the experiment on HepG2 it was 88%.
As to `COc1ccc2c(NN=Cc3cccc(F)c3)ccnc2c1`, the Inhibition in the experiment on Plasmodium falciparum [1] came out at 100%; in the experiment with Plasmodium falciparum [2] it was 95%; in the experiment on HepG2, 49%.
Taken in the same sequence, the figures for `Nc1nc(N)c2c(ccc3c2ccn3Cc2ccc(Cl)cc2)n1` were 100%, 99% and 100%.
Taken in the same sequence, the figures for `Cc1ccc(NC(=S)N2CCCN(CCCCCNC(=O)/C=C/c3ccc(Cl)c(Cl)c3)CC2)cc1Cl` were 93%, 5% and 14%.
In the case of `COc1ccc(-c2nc(NC(=O)Cc3ccc(OC)c(OC)c3)sc2C)cc1`, the Inhibition with Plasmodium falciparum [1] was 93%; with Plasmodium falciparum [2], 22%; in the experiment on HepG2, 33%.
In the same order, the values of `O=C(O)C(F)(F)F.OCCN1CCN(Cc2ccc(-c3ccc(-c4nc5cc(C(F)(F)F)ccc5[nH]4)s3)cc2)CC1` are 100%, 99% and 65%.
